Test results: PubChem BioAssay (Tox21)
Inconclusive results are not listed. Calls of active or inactive are those of the source. Unless noted, calls follow the shape of the full dose curve.

Columns and labels:
[1] = qHTS assay to identify small molecule agonists of the NFkB signaling pathway (AID 1159509; active = well fitted curve in the direction sought with a large enough effect in the signal ratio in the repeat runs, not every such curve was filed as active; the % refers to the signal ratio; also: series mostly up to about 61 µM; % is scaled to controls: 0 for no effect and ±100 for the full control effect)
Method in brief: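 NFkB-bla ME-180 cells with a beta-lactamase reporter under an NF-kB response element were plated overnight, treated with compounds in DMSO for 5 hr at 37 C, then loaded with FRET substrate for 1.5 hr at room temperature.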

[2] = qHTS assay to identify small molecule agonists of the NFkB signaling pathway - cell viability counter screen (AID 1159515); also: series mostly up to about 61 µM; % is scaled to controls: 0 for no effect and ±100 for the full control effect; nearly all actives have a fitted effect of over 55% in size
Method in brief: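 5 hr compound treatment of NFkB-bla ME-180 cells (2,000/well, seeded overnight beforehand), followed by reporter substrate for 1.5 hr. CellTiter-Glo added afterward; luminescence after 30 min RT.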

[3] = qHTS assay to identify small molecule agonists of the endoplasmic reticulum stress response signaling pathway (AID 1159516; active = well fitted activation curve with a large enough effect in the signal ratio in the repeat runs, not every such curve was filed as active; the % refers to the signal ratio; also: % is scaled to controls: 0 for no effect and ±100 for the full control effect)
Method in brief: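 Reporter HeLa cells (ESRE-beta-lactamase) underwent 5 hr compound incubation at 37 C and 5% CO2 in quantitative HTS format. Detection followed 2 hr of FRET substrate loading at room temperature.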

[4] = qHTS assay to identify small molecule agonists of the endoplasmic reticulum stress response signaling pathway - cell viability counter screen (AID 1159517);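 also: HeLa cells carrying an ER stress response element beta-lactamase reporter; series mostly up to about 61 µM; % is scaled to controls: 0 for no effect and ±100 for the full control effect; nearly all actives have a fitted effect of over 50% in size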
Method in brief: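 Luminescence readout: CellTiter-Glo, 30 min RT, same wells as the ESRE-bla reporter read. HeLa ESRE-bla, 1,500 cells/well, o/n 37 C; cpd 5 hr 37 C/5% CO2.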

[5] = qHTS assay to identify small molecule antagonists of the retinoid-related orphan receptor gamma (ROR-gamma) signaling pathway - cell viability counter screen (AID 1159520; active = well fitted curve in the direction sought with a large enough effect in the repeat runs; an effect the other way counts as inactive or inconclusive; also: % is scaled to controls: 0 for no effect and ±100 for the full control effect; nearly all actives have a fitted effect of over 50% in size)
Method in brief: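 Tet-on ROR gamma CHO cells (1,000/well) were plated 4 hr, given compounds in DMSO for 2 hr at 37 C, then induced with 1 uM final doxycycline for 16 hr. Viability was read as ATP by CellTiter-Glo luminescence after 30 min.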

[6] = biological target: Nuclear receptor ROR-gamma (Homo sapiens) (UniProt P51449); experiment: qHTS assay to identify small molecule antagonists of the retinoid-related orphan receptor gamma (ROR-gamma) signaling pathway (AID 1159521; active = well fitted curve in the direction sought with a large enough effect in the repeat runs; an effect the other way counts as inactive or inconclusive;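 also: CHO cells with doxycycline inducible ROR-gamma driving an RORE luciferase reporter; top concentration of the series differs between compounds; % is scaled to controls: 0 for no effect and ±100 for the full control effect; nearly all actives have a fitted effect of over 50% in size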)
Method in brief: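 Test compounds were applied to Tet-on RORγ CHO cells 2 h ahead of doxycycline hyclate (1 uM final). Luciferase reporter activity was quantified by luminescence after 16 h at 37 C and 5% CO2.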

[7] = qHTS assay to identify small molecule agonists of the AP-1 signaling pathway - cell viability counter screen (AID 1159525); also: nearly all actives have a fitted effect of over 55% in size
Method in brief: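 ME-180 AP-1-bla, 2500 cells/well, Opti-MEM + 0.5% dialyzed FBS; overnight 37 °C; cpd 15-pt titration, 5 h 37 °C; CellTiter-Glo 30 min RT; luminescence read; normalised to TOAB and DMSO controls.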

[8] = qHTS assay to identify small molecule agonists of the AP-1 signaling pathway (AID 1159526); also: % is scaled to controls: 0 for no effect and ±100 for the full control effect
[9] = biological target: Retinoic acid receptor RXR-alpha (Homo sapiens) (UniProt P19793); experiment: qHTS assay to identify small molecule agonists of the RXR signaling pathway (AID 1159527); also: % is scaled to controls: 0 for no effect and ±100 for the full control effect; nearly all actives have a fitted effect of over 35% in size
Method in brief: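 Using 9-cis retinoic acid as the reference agonist, chemicals were tested in HEK 293T cells […] for 16 hr; substrate loading lasted 2 hr at room temperature.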

[10] = qHTS assay to identify small molecule antagonists of the vitamin D receptor (VDR) signaling pathway - cell viability counter screen (AID 743225; active = well fitted curve in the direction sought with a large enough effect in the repeat runs; an effect the other way counts as inactive or inconclusive; also: % is scaled to controls: 0 for no effect and ±100 for the full control effect; nearly all actives have a fitted effect of over 50% in size)
Method in brief: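 Compounds were pinned onto VDR-bla HEK 293T cells together with 1-alpha,25-dihydroxyvitamin D3 at 3 nM final. After 16 h at 37C and 5% CO2 plus the reporter readout, cell viability was measured by CellTiter-Glo luminescence (30 min, room temperature).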

Sequence of Retinoic acid receptor RXR-alpha (Homo sapiens) (P19793 whole entry, looked up): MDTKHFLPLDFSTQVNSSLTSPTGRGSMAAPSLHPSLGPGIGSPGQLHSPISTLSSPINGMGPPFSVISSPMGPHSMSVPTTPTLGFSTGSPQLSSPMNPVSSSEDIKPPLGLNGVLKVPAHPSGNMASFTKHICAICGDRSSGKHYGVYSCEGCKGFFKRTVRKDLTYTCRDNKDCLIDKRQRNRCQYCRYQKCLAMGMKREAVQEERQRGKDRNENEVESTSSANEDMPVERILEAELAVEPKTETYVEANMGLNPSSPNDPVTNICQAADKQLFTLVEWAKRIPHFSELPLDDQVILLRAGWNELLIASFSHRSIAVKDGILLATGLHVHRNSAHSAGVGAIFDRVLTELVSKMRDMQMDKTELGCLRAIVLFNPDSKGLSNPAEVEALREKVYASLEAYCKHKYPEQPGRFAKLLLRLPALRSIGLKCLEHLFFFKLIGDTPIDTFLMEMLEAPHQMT

C=CCCCC
inactive: outcome [1] | outcome [2] | outcome [3] | outcome [4] | outcome [5] | outcome [6] | outcome [7] | outcome [8] | Potency [9]

CC(O)CC(C)O (centres undefined)
inactive: outcome [1] | outcome [2] | outcome [3] | outcome [4] | outcome [5] | outcome [6] | outcome [7] | outcome [8] | Potency [9]

CCCC(=O)OCCC(C)CCC=C(C)C (centres undefined)
inactive: outcome [1] | outcome [2] | outcome [3] | outcome [4] | outcome [5] | outcome [6] | outcome [7] | outcome [8] | Potency [9]

CC1=C(O)C(=O)C(C)O1 (centres undefined)
inactive: outcome [1] | outcome [2] | outcome [3] | outcome [4] | outcome [5] | outcome [6] | outcome [7] | outcome [8] | Potency [9]

CC(S)C(C)S (centres undefined)
inactive: outcome [1] | outcome [2] | outcome [3] | outcome [4] | outcome [5] | outcome [6] | outcome [7] | outcome [8] | Potency [9]

O=C(O)c1cc2ccccc2nc1C(=O)O
inactive: outcome [1] | outcome [2] | outcome [3] | outcome [4] | outcome [5] | outcome [6] | outcome [7] | outcome [8] | Potency [9]

CNCCS(=O)(=O)O
inactive: outcome [1] | outcome [2] | outcome [3] | outcome [4] | outcome [5] | outcome [6] | outcome [7] | outcome [8] | Potency [9]

COc1ccc(CCO)cc1
inactive: outcome [1] | outcome [2] | outcome [3] | outcome [4] | outcome [5] | outcome [6] | outcome [7] | outcome [8] | Potency [9]

O=NN(CCCl)C(=O)NC1CCCCC1
inactive: outcome [1] | outcome [2] | outcome [3] | outcome [4] | outcome [5] | outcome [6] | outcome [7] | outcome [8] | Potency [9]

CC(N)CCCC(C)(C)O (centres undefined)
inactive: outcome [10] | outcome [1] | outcome [2] | outcome [3] | outcome [4] | outcome [5] | outcome [6] | outcome [7] | outcome [8] | Potency [9]

O=C1CCCCO1
inactive: outcome [1] | outcome [2] | outcome [3] | outcome [4] | outcome [5] | outcome [6] | outcome [7] | outcome [8] | Potency [9]

C=CCN1C[C@H](C(=O)N(CCCN(C)C)C(=O)NCC)C[C@@H]2c3cccc4[nH]cc(c34)C[C@H]21
inactive: outcome [1] | outcome [2] | outcome [3] | outcome [4] | outcome [5] | outcome [6] | outcome [7] | outcome [8] | Potency [9]

Cc1ncc([N+](=O)[O-])n1CC(C)O (centres undefined)
inactive: outcome [10] | outcome [1] | outcome [2] | outcome [3] | outcome [4] | outcome [5] | outcome [6] | outcome [7] | outcome [8] | Potency [9]

c1ccc(B(c2ccccc2)c2ccccc2)cc1
inactive: outcome [10] | outcome [1] | outcome [2] | outcome [3] | outcome [4] | outcome [5] | outcome [6] | outcome [7] | outcome [8] | Potency [9]

CCCCC1CCC(O)CC1 (centres undefined)
inactive: outcome [10] | outcome [1] | outcome [2] | outcome [3] | outcome [4] | outcome [5] | outcome [6] | outcome [7] | outcome [8] | Potency [9]

CCCc1ccc(O)cc1
inactive: outcome [10] | outcome [1] | outcome [2] | outcome [3] | outcome [4] | outcome [5] | outcome [6] | outcome [7] | outcome [8] | Potency [9]

CC(=O)O[C@@H]1CC2CCC1(C)C2(C)C (some centres undefined)
inactive: outcome [10] | outcome [1] | outcome [2] | outcome [3] | outcome [4] | outcome [5] | outcome [6] | outcome [7] | outcome [8] | Potency [9]

COC(=O)CCCCC(CCSS/C(CCO)=C(\C)N(C=O)Cc1cnc(C)nc1N)SC(C)=O (centres undefined)
inactive: outcome [10] | outcome [1] | outcome [2] | outcome [3] | outcome [4] | outcome [5] | outcome [6] | outcome [7] | outcome [8] | Potency [9]

O=S(=O)(O)c1ccc2c(N=Nc3ccc(S(=O)(=O)O)c4ccccc34)c(O)c(S(=O)(=O)O)cc2c1
inactive: viability change, negative = cytotoxic [10] 6.08% [at 6.95 µM] | activation [1] 0.493% [at 6.95 µM] | activity, negative = cytotoxic [2] 6.88% [at 6.95 µM] | activation [3] -2.39% [at 6.95 µM] | activity change, negative = cytotoxicity [4] 0.511% [at 6.95 µM] | activity, negative = cytotoxicity [5] -3.34% [at 8.39 µM] | activity change, negative = inhibition [6] 0.236% [at 8.39 µM] | viability change, negative = cytotoxic [7] 6.35% [at 6.97 µM] | activation [8] -3.05% [at 6.97 µM] | activation [9] 0.333% [at 6.98 µM]

COS(=O)(=O)O
inactive: outcome [10] | outcome [1] | outcome [2] | outcome [3] | outcome [4] | outcome [5] | outcome [6] | outcome [7] | outcome [8] | Potency [9]

CC(C)OC(=O)CCC(=O)OC(C)C
inactive: outcome [10] | outcome [1] | outcome [2] | outcome [3] | outcome [4] | outcome [5] | outcome [6] | outcome [7] | outcome [8] | Potency [9]

CCCCCCCCCCCCCCC(=O)NC(CO)CCCCCCCCCCCCCC (centres undefined)
inactive: outcome [10] | outcome [1] | outcome [2] | outcome [3] | outcome [4] | outcome [5] | outcome [6] | outcome [7] | outcome [8] | Potency [9]

O=C(O)CNC(=O)CNC(=O)CNC(=O)CSC(=O)c1ccccc1
inactive: outcome [10] | outcome [1] | outcome [2] | outcome [3] | outcome [4] | outcome [5] | outcome [6] | outcome [7] | outcome [8] | Potency [9]
